From PubChem
The entries come from a sample that favours hits as a whole.
CBX7 inh – blocks human CBX7 binding to H3K27me3 peptide; O95931; AlphaScreen His6-CBX7 / biotin-H3K27me3 peptide binding; hits give low values; normalised signal (fraction of DMSO) (concentration not given with the values); 1.1% of 66,000 active; AID 1224903; in the data active = normalised signal below about 0.5
Target sequence (O95931 whole entry, looked up): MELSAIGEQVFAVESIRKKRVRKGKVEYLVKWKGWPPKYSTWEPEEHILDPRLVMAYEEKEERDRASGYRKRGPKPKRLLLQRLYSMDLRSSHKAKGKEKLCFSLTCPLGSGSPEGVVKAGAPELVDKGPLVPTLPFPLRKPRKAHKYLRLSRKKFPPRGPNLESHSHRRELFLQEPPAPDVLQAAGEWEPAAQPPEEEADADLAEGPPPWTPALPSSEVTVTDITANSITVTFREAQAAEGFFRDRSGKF
Numbers stand for hits; . = inactive.

SMILES	CBX7 inh
Cc1c(C)n(C)c2ccc(C(=O)Nc3ccc(F)c(F)c3)cc12	.
CCOc1ccc(C2C(C(=O)Nc3ccccn3)=C(C)NC3=C2C(=O)CCC3)cc1 (stereo not given)	.
Cc1cccc(NCC(O)Cn2c(C)c(C)c3ccccc32)c1 (stereo not given)	0.47
CCc1ccc(NC2c3ccccc3C(=O)N2c2ccc(Cl)cc2)cc1 (stereo not given)	.
Clc1ccc2nc(-c3ccccc3)c(Nc3ccc4c(c3)OCCO4)n2c1	.
CCc1nnc(NC(=O)c2ccc(S(=O)(=O)N(CCC#N)CCC#N)cc2)o1	0.056
COc1ccc(-c2c(C)nn3c(NCc4ccc(F)cc4)cc(C)nc23)cc1OC	.
O=C1c2ccccc2C(=O)N1c1cccc(-c2csc(Nc3ccc4c(c3)OCO4)n2)c1	.
COc1ccccc1NC(=O)CSc1nc2ccc(N3C(=O)c4ccccc4C3=O)cc2s1	.
COc1ccc2c(c1)CCc1c(C(=O)NCCc3ccccc3)noc1-2	.
CCCN(CCC)CCCNC(=O)CCC(=O)Nc1ccc2nc(N3CCC(C)CC3)cc(C)c2c1	.
CC(=O)c1cccc(Nc2nc(-c3ccccn3)cs2)c1	0.38
COCCNc1nc(-c2ccccc2F)nc2ccccc12	.
COc1ccc2nc(NC(=O)c3cc4c(s3)-c3ccccc3OC4)sc2c1	.
COc1ccc(/C=c2\sc3nc4c(C)cccc4n3c2=O)cc1O	.
COc1ccccc1-c1nnc(NC(=O)c2ccc(S(=O)(=O)N3CCOCC3)cc2)o1	.
COc1ccc(N2CCN(C(=O)c3ccc(C#CC4(O)CCCCC4)cc3)CC2)cc1	.
COc1ccc(Nc2c(-c3ccc(C)cc3)nc3sccn23)cc1OC	.
CCOc1ccc(-c2nnc(Nc3ccc(C(=O)N(C)C)cc3)c3ccccc23)cc1	.
Cc1onc(-c2c(F)cccc2Cl)c1C(=O)NCC1COc2ccccc2O1 (stereo not given)	0.472
CC(=O)Nc1ccc(Nc2nc(-c3cc4ccccc4o3)cs2)cc1	.
CCN(Cc1ccccc1)S(=O)(=O)c1ccc(C(=O)Nc2nnc(-c3cccc(OC)c3)o2)cc1	.
CCCN(CCC)S(=O)(=O)c1ccc(C(=O)Nc2nc(-c3ccncc3)cs2)cc1	.
O=C(CSc1nnnn1-c1ccc(Cl)cc1)Nc1ccccc1Cl	.
N#Cc1nc(COc2ccccc2F)oc1N1CCN(Cc2ccccc2)CC1	0.46
SMILES	CBX7 inh
COc1cccc(Nc2nc3ccccc3nc2NS(=O)(=O)c2ccccc2)c1	.
CCc1nnc(NC(=O)c2ccc(S(=O)(=O)N3CCc4ccccc4C3)cc2)o1	.
CCOC(=O)c1cnc2c(C)cc(C)cc2c1Nc1ccccc1	.
COc1ccc(CNc2ccc(-c3nc4cc(C)ccc4s3)cc2)cc1OC	.
Cc1cccc(NC(=O)CN(C)S(=O)(=O)c2ccc3c(c2)CCC(=O)N3)c1	.
CCCCN(CC)S(=O)(=O)c1ccc2[nH]c(=O)cc(C(=O)NCc3ccc(OCC)cc3)c2c1	.
O=C(COc1ccc(Cl)cc1)NCc1nnc(SCC(=O)Nc2nc3ccccc3s2)o1	.
CCCn1cnc2cc(NCc3ccccc3OC)ccc21	.
C=CCN(CC=C)S(=O)(=O)c1ccc(C(=O)Nc2nnc(CC)o2)cc1	0.064
Cc1ccc(-c2nc3ncccc3o2)cc1NC(=O)c1cc(I)ccc1I	.
O=C(CN1C(=O)CSc2ccccc21)NCCN1CCOCC1	0.48
COc1ccc(S(=O)(=O)NCCc2c(C)[nH]c3ccc(Br)cc23)cc1C	.
O=C(CCCN1C(=O)c2cccnc2C1=O)N1CCN(c2ccccc2F)CC1	0.342
COc1cccc(OCC(O)CN2CCOCC2)c1 (stereo not given)	.
CCCCN(C)S(=O)(=O)c1ccc2c(c1)CCN2C(=O)CC	.
O=C(CN1CCCCC1)Nc1c2c(nc3c1CCC3)CCCC2	0.446
Cc1cccc(OCCn2c(C)nc3ccccc32)c1	.
CCOc1ccc(N2C(=O)c3ccccc3C2Nc2ccc(C)cc2)cc1 (stereo not given)	.
COc1ccc(CNc2sc3c(c2C(=O)Nc2ccc(OC)cc2OC)CCC3)cc1	.
CCc1nnc(NC(=O)c2ccc(S(=O)(=O)N(CC)Cc3ccccc3)cc2)o1	.
CCCN1Cc2cccc(C(=O)Nc3ccc(S(=O)(=O)N(CC)CC)cc3)c2C1=O	.
Ic1ccc(-c2csc(Nc3ccc4ccccc4c3)n2)cc1	.
O=C(Nc1nc(-c2ccccn2)cs1)c1ccc(S(=O)(=O)N2CCOCC2)cc1	0
Cc1cccc(-n2c(Cc3cc(=O)[nH]c(=O)[nH]3)nnc2SCC(=O)Nc2cccc(Cl)c2)c1	.
O=C(CC1(O)C(=O)N(CCc2ccccc2)c2ccc(Br)cc21)c1ccccc1 (stereo not given)	.
SMILES	CBX7 inh
Cc1ccccc1-c1noc(-c2cc(-c3ccc(Cl)cc3)nc3ccccc23)n1	.
CCOC(=O)c1cnc2c(C(F)(F)F)cccc2c1NCCN(C)C	.
CCOC(=O)N1CCN(C(=O)Cn2ncc3c2-c2cc(C)ccc2OC3)CC1	.
COc1ccc(CCNc2nc(C)nc3sc(C)c(C)c23)cc1OC	.
COc1cccc(-c2nnc(NC(=O)c3ccc(S(=O)(=O)N4CCCC4)cc3)o2)c1	.
O=C1CN(C(=O)COc2ccccc2)C(c2ccccc2)c2cc(F)ccc2N1 (stereo not given)	.
CCCn1cnc2cc(NCc3ccccc3Cl)ccc21	.
COc1cc(-n2cnc3cc(C(=O)NCCC4=CCCCC4)ccc32)cc(OC)c1OC	.
Cc1c(C)n(CC(O)CNCCO)c2ccccc12 (stereo not given)	.
COc1ccc(-c2nc3sccn3c2Nc2ccc3c(c2)OCO3)cc1	0.47
Cc1ccc(N(Cc2nnc3n2CCCCC3)C(=O)Nc2ccccc2)cc1	.
O=C1CC(NCCN2CCOCC2)C(=O)N1c1ccc(Br)cc1 (stereo not given)	0.46
Fc1cccc(Nc2nc(-c3ccccc3F)nc3ccccc23)c1	.
CCC(C)NC(=O)c1sc2nc(-c3ccccc3)cn2c1C (stereo not given)	.
Cc1csc(NC(=O)C(CC(C)C)NS(=O)(=O)c2ccc3nc(C)sc3c2)n1 (stereo not given)	.
O=C1c2cccnc2C(Nc2ccc(F)cc2)N1Cc1ccc(F)cc1 (stereo not given)	.
Clc1ccc2nc(-c3ccccn3)c(Nc3ccccc3)n2c1	.
Cc1ccc2nc(-c3ccccn3)c(Nc3ccc(F)cc3)n2c1	0.212
COc1cccc(-c2nc(-c3cccc(C)c3)no2)c1OC	.
Cc1cc(=O)n2ccc(CN3CCCCC3)c(O)c2n1	0.00422
CC(=O)Nc1ccc2c(c1)nc(C)n2Cc1ccccc1	.
Cc1cc(Cl)ccc1OCCCC(=O)N1c2ccc(F)cc2CCC1C (stereo not given)	.
CCOC(=O)Cn1c(=O)c(-c2cc(Br)ccc2NC)nc2cc3ccccc3cc21	.
COc1ccc(Cc2nc3c4c5c(sc4ncn3n2)CCCC5)cc1	.
Cc1oc(-c2cccc(Cl)c2)nc1CN1CCCC(C(=O)NCc2ccccc2)C1 (stereo not given)	.
SMILES	CBX7 inh
O=C(Nc1ccc(Cc2ccncc2)cc1)C12CC3CC(CC(C3)C1)C2	.
COC(=O)c1ccc(N2C(=O)CC(NCCN3CCOCC3)C2=O)cc1 (stereo not given)	.
Cc1cccc(NC(=O)CSc2nccn2-c2ccc(Cl)cc2)c1	0.449
CCN(CC)CCCNC(=O)Cn1nc(Cc2ccncc2)c2ccccc2c1=O	.
CCOC(=O)c1c(NC(=O)c2ccc(OC)c(OC)c2)sc2c1CCC(CC)C2 (stereo not given)	.
CCOc1ccccc1-c1cc(C(=O)NCc2ccncc2)c2ccccc2n1	.
O=C(CCCn1c(=O)[nH]c2cc(Cl)ccc2c1=O)N1CCN(Cc2ccccc2)CC1	.
